Test [1] addresses High affinity nerve growth factor receptor (Homo sapiens) (UniProt P04629). The following applies: at 1 µM.
Test [2] addresses BDNF/NT-3 growth factors receptor (Homo sapiens) (UniProt Q16620). The following applies: at 0.1 µM.
The target is the same in test [3]. The following applies: at 1 µM.
Test [4] has as its target NT-3 growth factor receptor (Homo sapiens) (UniProt Q16288). The following applies: at 0.1 µM.
For test [5] the target is unchanged. The following applies: at 1 µM.
The target in test [6] is T1, Tyrosine-protein kinase TXK (Homo sapiens) (UniProt P42681).
T1 sequence (whole entry): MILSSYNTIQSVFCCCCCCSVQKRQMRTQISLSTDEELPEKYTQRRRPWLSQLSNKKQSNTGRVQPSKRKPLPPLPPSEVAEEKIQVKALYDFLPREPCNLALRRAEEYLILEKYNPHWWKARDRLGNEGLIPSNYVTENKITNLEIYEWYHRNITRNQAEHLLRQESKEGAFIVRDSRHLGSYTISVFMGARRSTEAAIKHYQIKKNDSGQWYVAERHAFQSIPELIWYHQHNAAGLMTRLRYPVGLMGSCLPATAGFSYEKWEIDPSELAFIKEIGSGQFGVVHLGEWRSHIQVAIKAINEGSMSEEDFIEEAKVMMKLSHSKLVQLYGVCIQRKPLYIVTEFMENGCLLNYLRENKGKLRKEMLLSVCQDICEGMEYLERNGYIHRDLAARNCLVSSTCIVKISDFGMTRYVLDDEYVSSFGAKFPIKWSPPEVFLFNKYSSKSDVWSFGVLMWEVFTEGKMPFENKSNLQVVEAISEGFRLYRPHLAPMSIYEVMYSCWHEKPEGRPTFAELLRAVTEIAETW
The following applies: at 0.1 µM.

Test [7] addresses T1, Tyrosine-protein kinase TXK (Homo sapiens). The following applies: at 1 µM.
Test [8] concerns the target Non-receptor tyrosine-protein kinase TYK2 (Homo sapiens) (UniProt P29597). The following applies: at 0.1 µM.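 Further: each value is a mean of the inhibition readings.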
Test [9] addresses T2, Dual specificity protein kinase TTK (Homo sapiens) (UniProt P33981).
T2 sequence (whole entry): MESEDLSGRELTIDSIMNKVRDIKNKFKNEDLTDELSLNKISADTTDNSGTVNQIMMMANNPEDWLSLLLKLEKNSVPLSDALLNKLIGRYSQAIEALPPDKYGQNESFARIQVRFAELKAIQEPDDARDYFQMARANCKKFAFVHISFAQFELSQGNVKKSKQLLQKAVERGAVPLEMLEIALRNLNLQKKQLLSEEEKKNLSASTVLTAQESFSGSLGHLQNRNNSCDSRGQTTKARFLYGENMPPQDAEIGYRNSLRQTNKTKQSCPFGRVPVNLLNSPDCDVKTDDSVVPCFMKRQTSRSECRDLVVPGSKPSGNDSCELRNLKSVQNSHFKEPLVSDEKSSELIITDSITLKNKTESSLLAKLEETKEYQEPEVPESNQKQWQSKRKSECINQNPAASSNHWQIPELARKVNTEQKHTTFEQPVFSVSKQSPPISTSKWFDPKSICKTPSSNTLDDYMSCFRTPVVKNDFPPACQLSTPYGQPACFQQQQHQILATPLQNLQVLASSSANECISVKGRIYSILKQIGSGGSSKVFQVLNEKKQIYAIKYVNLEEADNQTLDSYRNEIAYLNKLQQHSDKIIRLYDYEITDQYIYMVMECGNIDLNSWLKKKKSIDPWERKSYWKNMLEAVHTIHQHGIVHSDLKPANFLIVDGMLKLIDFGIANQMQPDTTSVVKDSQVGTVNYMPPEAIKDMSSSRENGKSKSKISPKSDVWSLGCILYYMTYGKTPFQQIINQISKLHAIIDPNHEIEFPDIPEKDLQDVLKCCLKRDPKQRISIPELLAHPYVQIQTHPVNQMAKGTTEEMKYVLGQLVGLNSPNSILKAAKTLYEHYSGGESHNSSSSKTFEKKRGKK
The following applies: at 1 µM.

Test [10] addresses T3, Aurora kinase A (Homo sapiens) (UniProt O14965).
T3 sequence (whole entry): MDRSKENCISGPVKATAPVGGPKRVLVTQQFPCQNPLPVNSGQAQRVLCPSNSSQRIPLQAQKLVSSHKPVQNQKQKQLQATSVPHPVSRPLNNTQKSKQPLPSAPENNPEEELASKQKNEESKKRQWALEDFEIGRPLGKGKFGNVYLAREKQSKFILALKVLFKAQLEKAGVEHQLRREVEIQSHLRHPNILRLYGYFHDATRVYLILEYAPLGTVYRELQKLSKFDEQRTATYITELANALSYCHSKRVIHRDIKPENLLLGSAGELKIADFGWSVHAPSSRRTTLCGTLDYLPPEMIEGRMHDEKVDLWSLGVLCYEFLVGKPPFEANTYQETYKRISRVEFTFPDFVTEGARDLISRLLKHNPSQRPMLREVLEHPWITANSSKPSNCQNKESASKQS
The following applies: at 0.1 µM.

Test [11] has as its target T3, Aurora kinase A (Homo sapiens). The following applies: at 1 µM.
Test [12] addresses Aurora kinase B (Homo sapiens) (UniProt Q96GD4). The following applies: at 0.1 µM.
Test [13] shares this target. The following applies: at 1 µM.
For test [14], the target named is T4, Aurora kinase C (Homo sapiens) (UniProt Q9UQB9).
T4 sequence (whole entry): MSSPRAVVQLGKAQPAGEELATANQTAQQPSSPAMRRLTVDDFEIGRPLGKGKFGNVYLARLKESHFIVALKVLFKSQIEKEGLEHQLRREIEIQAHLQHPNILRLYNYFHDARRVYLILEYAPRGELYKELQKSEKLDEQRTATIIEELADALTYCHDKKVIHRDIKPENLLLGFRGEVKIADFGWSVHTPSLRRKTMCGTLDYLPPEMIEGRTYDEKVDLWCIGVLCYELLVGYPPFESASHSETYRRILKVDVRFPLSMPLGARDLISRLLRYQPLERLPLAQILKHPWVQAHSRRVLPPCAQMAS
The following applies: at 0.1 µM.

Test [15] has as its target T4, Aurora kinase C (Homo sapiens). The following applies: at 1 µM.
Test [16] addresses Serine/threonine-protein kinase 10 (Homo sapiens) (UniProt O94804). The following applies: at 0.1 µM.
Test [17] has the same target. The following applies: at 1 µM.
For test [18], the target named is T5, Mitogen-activated protein kinase kinase kinase kinase 2 (Homo sapiens) (UniProt Q12851).
T5 sequence (whole entry): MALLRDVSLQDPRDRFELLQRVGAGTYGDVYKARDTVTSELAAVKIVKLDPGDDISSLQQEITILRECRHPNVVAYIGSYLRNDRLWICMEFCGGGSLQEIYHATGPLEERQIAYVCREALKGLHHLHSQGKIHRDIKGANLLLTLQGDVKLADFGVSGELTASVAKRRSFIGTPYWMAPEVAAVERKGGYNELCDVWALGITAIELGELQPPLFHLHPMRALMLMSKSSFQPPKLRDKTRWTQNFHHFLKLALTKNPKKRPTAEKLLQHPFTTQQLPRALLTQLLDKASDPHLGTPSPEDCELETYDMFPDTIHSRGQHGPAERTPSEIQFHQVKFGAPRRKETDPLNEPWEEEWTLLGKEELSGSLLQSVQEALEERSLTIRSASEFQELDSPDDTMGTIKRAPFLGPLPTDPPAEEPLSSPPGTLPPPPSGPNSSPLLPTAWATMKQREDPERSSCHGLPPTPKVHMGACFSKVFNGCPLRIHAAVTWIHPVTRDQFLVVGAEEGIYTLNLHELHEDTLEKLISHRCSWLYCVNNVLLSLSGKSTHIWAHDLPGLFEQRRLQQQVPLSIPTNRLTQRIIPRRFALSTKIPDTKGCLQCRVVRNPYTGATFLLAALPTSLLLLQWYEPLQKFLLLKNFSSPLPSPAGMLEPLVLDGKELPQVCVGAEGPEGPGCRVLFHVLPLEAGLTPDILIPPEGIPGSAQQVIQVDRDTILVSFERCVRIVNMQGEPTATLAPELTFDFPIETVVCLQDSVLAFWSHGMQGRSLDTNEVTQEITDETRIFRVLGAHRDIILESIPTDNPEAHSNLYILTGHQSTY
The following applies: at 0.1 µM.

In test [19] the target is T5, Mitogen-activated protein kinase kinase kinase kinase 2 (Homo sapiens). The following applies: at 1 µM.
Test [20] deals with Mitogen-activated protein kinase kinase kinase kinase 4 (Homo sapiens) (UniProt O95819). The following applies: at 0.1 µM.
Chain of Mitogen-activated protein kinase kinase kinase kinase 4 (Homo sapiens) (O95819 2-1239 limits assumed): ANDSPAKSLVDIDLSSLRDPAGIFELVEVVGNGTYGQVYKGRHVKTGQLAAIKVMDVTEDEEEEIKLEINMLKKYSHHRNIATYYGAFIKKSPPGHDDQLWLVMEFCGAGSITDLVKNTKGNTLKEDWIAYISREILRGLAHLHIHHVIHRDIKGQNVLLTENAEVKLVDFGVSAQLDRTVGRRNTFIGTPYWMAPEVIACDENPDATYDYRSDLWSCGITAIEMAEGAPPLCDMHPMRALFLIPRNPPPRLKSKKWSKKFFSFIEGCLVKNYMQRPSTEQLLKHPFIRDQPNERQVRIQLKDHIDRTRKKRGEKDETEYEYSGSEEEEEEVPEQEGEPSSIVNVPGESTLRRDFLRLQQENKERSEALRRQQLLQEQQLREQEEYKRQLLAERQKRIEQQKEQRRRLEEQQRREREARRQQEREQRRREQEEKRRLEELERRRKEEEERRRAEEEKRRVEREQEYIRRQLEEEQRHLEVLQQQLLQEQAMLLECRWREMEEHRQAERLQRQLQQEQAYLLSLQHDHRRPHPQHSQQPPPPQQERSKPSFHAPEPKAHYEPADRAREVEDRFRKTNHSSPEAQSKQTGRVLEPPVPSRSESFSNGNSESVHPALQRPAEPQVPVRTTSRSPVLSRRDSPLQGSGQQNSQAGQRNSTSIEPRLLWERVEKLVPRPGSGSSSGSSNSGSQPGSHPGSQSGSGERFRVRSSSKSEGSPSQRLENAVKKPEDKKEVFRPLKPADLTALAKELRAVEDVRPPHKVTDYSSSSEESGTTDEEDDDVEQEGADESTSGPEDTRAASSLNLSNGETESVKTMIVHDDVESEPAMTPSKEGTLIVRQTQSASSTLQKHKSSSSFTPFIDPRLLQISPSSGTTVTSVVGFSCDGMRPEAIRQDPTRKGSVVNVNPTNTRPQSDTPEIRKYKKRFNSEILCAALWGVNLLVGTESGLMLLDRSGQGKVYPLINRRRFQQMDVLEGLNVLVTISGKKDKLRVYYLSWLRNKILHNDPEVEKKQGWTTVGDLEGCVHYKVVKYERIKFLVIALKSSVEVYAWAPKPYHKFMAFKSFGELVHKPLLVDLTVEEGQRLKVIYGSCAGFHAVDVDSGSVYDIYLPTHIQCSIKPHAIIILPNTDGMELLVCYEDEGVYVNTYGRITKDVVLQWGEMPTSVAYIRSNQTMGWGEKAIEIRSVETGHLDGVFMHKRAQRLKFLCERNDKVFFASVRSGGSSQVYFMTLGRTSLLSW

Chain of Aurora kinase B (Homo sapiens) (Q96GD4 whole entry): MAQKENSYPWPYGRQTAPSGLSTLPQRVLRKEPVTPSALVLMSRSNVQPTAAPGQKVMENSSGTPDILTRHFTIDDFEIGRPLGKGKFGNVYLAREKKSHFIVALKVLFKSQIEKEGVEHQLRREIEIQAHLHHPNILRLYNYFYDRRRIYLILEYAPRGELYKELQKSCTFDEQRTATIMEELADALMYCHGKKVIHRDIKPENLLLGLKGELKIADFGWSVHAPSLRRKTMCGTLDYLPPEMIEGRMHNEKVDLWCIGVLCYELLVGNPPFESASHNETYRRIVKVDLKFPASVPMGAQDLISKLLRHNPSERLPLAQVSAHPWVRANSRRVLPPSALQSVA
Chain of Serine/threonine-protein kinase 10 (Homo sapiens) (O94804 whole entry, looked up): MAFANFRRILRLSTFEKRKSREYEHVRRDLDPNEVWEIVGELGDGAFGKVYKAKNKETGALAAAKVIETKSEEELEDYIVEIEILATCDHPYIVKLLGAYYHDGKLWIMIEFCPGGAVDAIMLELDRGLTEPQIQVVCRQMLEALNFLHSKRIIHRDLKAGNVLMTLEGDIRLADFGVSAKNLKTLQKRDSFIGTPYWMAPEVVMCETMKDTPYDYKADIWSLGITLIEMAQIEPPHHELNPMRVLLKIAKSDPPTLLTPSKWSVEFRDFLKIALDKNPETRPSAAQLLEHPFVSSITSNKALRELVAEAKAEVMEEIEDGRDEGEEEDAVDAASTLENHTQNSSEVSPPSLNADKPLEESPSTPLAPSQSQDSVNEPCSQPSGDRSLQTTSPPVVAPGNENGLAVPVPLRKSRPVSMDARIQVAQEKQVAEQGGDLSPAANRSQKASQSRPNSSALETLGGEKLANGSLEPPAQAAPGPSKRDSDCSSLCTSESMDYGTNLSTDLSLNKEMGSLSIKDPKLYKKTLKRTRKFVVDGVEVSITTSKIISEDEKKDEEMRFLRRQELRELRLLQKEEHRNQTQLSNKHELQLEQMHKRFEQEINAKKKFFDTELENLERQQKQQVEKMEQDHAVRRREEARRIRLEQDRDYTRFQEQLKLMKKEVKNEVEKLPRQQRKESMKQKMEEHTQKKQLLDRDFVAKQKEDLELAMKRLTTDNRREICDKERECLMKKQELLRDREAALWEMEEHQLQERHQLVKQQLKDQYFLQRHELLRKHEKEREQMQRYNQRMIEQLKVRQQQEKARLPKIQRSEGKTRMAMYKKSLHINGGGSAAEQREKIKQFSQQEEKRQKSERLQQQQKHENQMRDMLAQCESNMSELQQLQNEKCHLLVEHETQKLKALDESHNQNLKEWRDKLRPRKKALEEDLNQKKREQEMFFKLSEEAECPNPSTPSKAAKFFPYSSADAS
Chain of NT-3 growth factor receptor (Homo sapiens) (Q16288 32-839 limits assumed): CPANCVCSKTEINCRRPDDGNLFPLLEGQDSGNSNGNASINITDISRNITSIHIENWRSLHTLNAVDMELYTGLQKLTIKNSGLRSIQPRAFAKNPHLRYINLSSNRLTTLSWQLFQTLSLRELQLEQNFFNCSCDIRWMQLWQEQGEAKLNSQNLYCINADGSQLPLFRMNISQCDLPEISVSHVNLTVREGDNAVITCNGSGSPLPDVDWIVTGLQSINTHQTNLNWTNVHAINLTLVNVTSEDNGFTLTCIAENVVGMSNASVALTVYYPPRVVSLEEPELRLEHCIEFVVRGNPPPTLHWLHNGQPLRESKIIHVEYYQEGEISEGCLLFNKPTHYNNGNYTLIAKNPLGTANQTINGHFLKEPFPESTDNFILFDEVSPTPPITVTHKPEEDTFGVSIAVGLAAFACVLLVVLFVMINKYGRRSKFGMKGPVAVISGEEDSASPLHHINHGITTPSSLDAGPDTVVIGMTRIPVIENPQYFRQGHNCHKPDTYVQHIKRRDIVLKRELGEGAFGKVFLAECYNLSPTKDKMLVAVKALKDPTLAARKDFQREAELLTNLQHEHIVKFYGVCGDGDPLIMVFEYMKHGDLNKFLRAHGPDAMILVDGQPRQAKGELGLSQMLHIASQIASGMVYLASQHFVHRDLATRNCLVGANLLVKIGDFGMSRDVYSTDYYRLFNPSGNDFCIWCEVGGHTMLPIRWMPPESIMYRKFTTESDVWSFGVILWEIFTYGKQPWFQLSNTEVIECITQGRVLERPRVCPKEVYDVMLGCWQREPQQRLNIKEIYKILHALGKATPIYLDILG
Chain of BDNF/NT-3 growth factors receptor (Homo sapiens) (Q16620 32-822 limits assumed): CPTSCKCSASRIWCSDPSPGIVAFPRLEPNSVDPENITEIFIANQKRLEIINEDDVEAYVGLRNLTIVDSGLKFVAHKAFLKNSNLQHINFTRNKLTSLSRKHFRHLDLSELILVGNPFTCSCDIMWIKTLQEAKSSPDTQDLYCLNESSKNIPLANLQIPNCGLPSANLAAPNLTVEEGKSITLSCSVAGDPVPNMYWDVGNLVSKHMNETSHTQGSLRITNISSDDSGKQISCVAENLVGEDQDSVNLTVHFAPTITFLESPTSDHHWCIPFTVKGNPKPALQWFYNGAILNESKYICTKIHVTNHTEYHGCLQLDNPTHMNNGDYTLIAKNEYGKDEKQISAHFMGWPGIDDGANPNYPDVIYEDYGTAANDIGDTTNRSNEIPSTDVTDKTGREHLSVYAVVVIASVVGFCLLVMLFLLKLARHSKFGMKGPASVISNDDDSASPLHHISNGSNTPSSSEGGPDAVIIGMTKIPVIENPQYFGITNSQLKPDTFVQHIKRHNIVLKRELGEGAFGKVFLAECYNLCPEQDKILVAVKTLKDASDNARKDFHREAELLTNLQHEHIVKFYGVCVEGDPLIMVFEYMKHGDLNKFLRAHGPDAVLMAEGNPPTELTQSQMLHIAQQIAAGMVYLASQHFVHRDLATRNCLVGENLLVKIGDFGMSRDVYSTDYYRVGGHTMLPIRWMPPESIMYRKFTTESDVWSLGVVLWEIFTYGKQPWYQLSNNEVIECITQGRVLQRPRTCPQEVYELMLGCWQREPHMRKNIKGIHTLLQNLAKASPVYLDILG
Chain of High affinity nerve growth factor receptor (Homo sapiens) (P04629 33-796 limits assumed): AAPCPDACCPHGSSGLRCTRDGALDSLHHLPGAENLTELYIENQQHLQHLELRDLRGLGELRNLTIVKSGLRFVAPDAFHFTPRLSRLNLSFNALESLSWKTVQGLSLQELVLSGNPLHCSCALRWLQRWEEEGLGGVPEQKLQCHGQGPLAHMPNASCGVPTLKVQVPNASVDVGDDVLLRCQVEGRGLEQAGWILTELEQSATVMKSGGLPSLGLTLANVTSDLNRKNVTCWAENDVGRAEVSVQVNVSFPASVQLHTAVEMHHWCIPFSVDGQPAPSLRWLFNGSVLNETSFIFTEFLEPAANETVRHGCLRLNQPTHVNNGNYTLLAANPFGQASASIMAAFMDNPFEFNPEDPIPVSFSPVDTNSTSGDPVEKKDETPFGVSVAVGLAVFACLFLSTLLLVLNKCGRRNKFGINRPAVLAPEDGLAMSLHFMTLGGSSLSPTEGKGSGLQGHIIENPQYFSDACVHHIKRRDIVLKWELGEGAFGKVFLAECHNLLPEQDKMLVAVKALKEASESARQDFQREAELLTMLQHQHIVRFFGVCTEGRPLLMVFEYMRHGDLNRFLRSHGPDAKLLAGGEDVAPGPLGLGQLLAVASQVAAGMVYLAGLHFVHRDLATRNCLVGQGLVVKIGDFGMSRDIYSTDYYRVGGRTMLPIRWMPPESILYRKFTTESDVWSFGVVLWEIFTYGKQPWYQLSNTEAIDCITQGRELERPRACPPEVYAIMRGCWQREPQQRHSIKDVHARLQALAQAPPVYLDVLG

By inhibition is commonly meant the change of the read-out against control, counted positive when it falls. Consider `CCN(CC)S(=O)(=O)c1ccc(OC)c(Nc2ncc(-c3ccccc3)o2)c1`, for which the inhibition in [1] came out at 41.5%; in test [2], 5.72%; in test [3] it was 41.5%; in test [4], 4.27%; in [5] it was 35.2%; in [6] it was 3.92%. Moreover, the inhibition in test [7] was 24.9%; in test [8], -1.59%; in test [9], 8.57%; in [10] it was 1.61%; in test [11], 13.9%; in [12], 1.33%. The inhibition in [13] was 4.64%; in [14], 2.12%; in test [15] it was -4.34%; in test [16], 2.55%; in [17], 8.37%; in [18], 1.18%. The values for the inhibition in test [19] and in [20] were 1.77% and 2.08%, respectively.
Take `COc1ccc(-c2oc3ncnc(N)c3c2-c2ccc(NC(=O)Nc3cc(C(F)(F)F)ccc3F)cc2)cc1`: the inhibition in [1] came to 98.4%; in [2], 88.4%; in [3], 101%; in [4], 87.2%; in test [5], 98.5%; in test [6], 3.68%. In addition, the inhibition in test [7] is 8.48%; in test [8], -5.26%; in test [9], 14.6%; in test [10] it was 1.73%; in test [11], 49.5%; in [12], 8.53%. Further, the inhibition in test [13] was 46.2%; in test [14] it was 3.56%; in test [15], 76.2%; in test [16], 49.5%; in [17] it was 91.3%; in test [18] it was 8.42%. In addition, the inhibition came out at 47.2% in test [19] and 5.29% in test [20].
As to `c1ccc(COc2ccc(Nc3ncnc4ccc(-c5ccco5)cc34)cc2)cc1`, the inhibition in [1] is -2.33%; in [2], -0.32%; in test [3] it was 3.16%; in test [4], -0.16%; in test [5], 0.74%; in test [6], 0.01%. Also, the inhibition was 1.09% in test [7]; -4.95% in [8]; 3.2% in [9]; 2.29% in test [10]; 3.53% in [11]; 1.9% in test [12]. For the same compound, the inhibition in test [13] came out at 4.9%; in [14] it was 0.82%; in [15], 6.4%; in test [16], 3.53%; in test [17] it was 5.39%; in test [18] it was 2.84%. Moreover, the inhibition in [19] was 2.66%; in test [20] it was 2.01%.
`CNC(=O)c1cncc(/C=C/c2ccccc2Cl)c1`: the inhibition in [1] is -0.75%; in test [2], -1.43%; in test [3] it was 2.71%; in [4], -1.83%; in test [5], 3.94%; in test [6], 4.15%. Also, the inhibition is 16% in test [7]; 2.63% in [8]; 5.89% in [9]; 1.14% in test [10]; 12% in [11]; 2.57% in [12]. Besides, the inhibition was 7.3% in test [13]; 5.27% in test [14]; -3.84% in [15]; 3.92% in test [16]; 8.22% in [17]; 1.8% in test [18]. The inhibition in test [19] was 2.04%; in test [20], 2.52%.
For the compound `CC(C)COC(=O)c1ccc2c(c1)/C(=C/Nc1ccc(S(N)(=O)=O)cc1)C(=O)N2`, the inhibition in test [1] was 30.4%; in [2] it was 6.02%; in test [3] it was 40.2%; in test [4], 8.8%; in test [5], 48.5%; in test [6], 1.73%. The inhibition in [7] was determined as 4.75%; in test [8] it was 3.35%; in test [9], 70.1%; in [10], 3.84%; in test [11], 61%; in test [12] it was 6.97%. Moreover, the inhibition is 48% in test [13]; 4.05% in test [14]; 82.9% in [15]; -1.08% in test [16]; 12.6% in test [17]; 2.95% in test [18]. In addition, the inhibition in test [19] is 14.3%; in test [20] it was 14.5%.
Take `COc1cccc(-n2ncc3c(N/N=C/c4ccc(F)cc4)ncnc32)c1`: the inhibition in test [1] was found to be 4.65%; in test [2], 3.34%; in [3], 4.5%; in [4] it was 3.31%; in [5] it was 6.74%; in [6], 4.3%. Also, the inhibition was 8.25% in test [7]; -4.95% in test [8]; 10.9% in test [9]; 2.1% in [10]; 18.5% in test [11]; 4.02% in test [12]. For the same compound, the inhibition in [13] was determined as 12.9%; in [14], 2.64%; in [15], 3.29%; in test [16], 6.75%; in test [17] it was 10.9%; in test [18], 0.43%. In addition, the inhibition came to 0.63% in test [19] and 5.23% in [20].

The values are drawn from ChEMBL document CHEMBL1961873, “Compounds: GSK PKIS; Assays: Nanosyn kinase panel” (2012).
